Results filed as inconclusive are left out. Active and inactive are the calls of the source. Unless noted, calls come from the whole dose curve; as a rule, active = well fitted curve in the direction sought with a large enough effect; inconclusive = small, poorly fitted or top-dose-only effect, or another doubt; inactive = no such curve, though single readings can be large; an effect the other way counts as inactive or inconclusive.
Legend:
[1] = qHTS Assay for Lipid Storage Modulators (AID 1519; calls by dose curve; for activity change, negative = inhibition: % is set by controls: 0 for no effect and ±100 for the full control effect); details: Drosophila S3 cells, BODIPY lipid droplet/cell ratio, laser cytometry, cells loaded with oleic acid; for activity change, negative = inhibition: at 57.5 µM (top of the series)
Summary of the method: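 Cells seeded at 5,000 per well were treated with compounds over a concentration series and loaded with oleic acid (400 uM, as added). Lipid droplet fluorescence (488 nm excitation, 500-530 nm channel) was read by laser-scanning cytometry and normalized to 20 uM Triacsin C.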

[2] = target: ATP-dependent 6-phosphofructokinase (Trypanosoma brucei brucei) (UniProt O15648); test: qHTS Assay to Find Inhibitors of T. brucei phosphofructokinase: hit validation (AID 492961);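 note: luminescence reports ADP formed as PFK phosphorylates fructose-6-phosphate with ATP; % is set by controls: 0 for no effect and ±100 for the full control effect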; details: T. brucei PFK, ADP-Glo luminescence; series mostly up to 24.3 µM
ATP-dependent 6-phosphofructokinase (Trypanosoma brucei brucei), sequence (O15648 whole entry, looked up): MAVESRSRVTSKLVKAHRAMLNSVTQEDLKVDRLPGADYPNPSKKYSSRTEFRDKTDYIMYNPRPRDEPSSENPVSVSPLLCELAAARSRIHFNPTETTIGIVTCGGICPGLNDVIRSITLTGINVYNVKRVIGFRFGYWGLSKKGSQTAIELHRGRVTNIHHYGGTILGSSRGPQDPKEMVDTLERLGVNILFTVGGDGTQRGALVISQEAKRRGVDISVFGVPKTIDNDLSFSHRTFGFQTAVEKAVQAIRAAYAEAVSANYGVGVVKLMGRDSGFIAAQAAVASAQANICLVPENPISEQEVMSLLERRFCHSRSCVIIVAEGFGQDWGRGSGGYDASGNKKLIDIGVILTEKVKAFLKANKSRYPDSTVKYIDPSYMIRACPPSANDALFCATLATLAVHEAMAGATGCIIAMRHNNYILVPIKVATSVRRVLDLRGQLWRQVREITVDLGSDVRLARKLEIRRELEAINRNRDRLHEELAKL
Summary of the method: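 PFK 1.25 nM, F6P 0.5 mM, ATP 0.1 mM, MgCl2 5 mM, 0.1 M TEA pH 8.0, Tween20 0.01%, BSA 0.1%; 45 min RT. ADP-Glo two-step detection, luminescence. qHTS titration; curve fitting with curve-class categorization.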

[3] = target: Ubiquitin carboxyl-terminal hydrolase 1 (Homo sapiens) (UniProt O94782); test: Inhibitors of USP1/UAF1: Pilot qHTS (AID 504865); details: purified USP1/UAF1, Ub-rhodamine cleavage fluorescence; series mostly up to 114 µM; note: nearly all actives have a fitted effect of over 35% in size; note: potency is the fitted concentration of half-maximal effect;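 for activity change, negative = inhibition: rhodamine fluorescence freed from ubiquitin-rhodamine substrate followed over time; top concentration of the series differs between compounds; % is set by controls: 0 for no effect and ±100 for the full control effect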
Ubiquitin carboxyl-terminal hydrolase 1 (Homo sapiens), sequence (O94782 whole entry, looked up): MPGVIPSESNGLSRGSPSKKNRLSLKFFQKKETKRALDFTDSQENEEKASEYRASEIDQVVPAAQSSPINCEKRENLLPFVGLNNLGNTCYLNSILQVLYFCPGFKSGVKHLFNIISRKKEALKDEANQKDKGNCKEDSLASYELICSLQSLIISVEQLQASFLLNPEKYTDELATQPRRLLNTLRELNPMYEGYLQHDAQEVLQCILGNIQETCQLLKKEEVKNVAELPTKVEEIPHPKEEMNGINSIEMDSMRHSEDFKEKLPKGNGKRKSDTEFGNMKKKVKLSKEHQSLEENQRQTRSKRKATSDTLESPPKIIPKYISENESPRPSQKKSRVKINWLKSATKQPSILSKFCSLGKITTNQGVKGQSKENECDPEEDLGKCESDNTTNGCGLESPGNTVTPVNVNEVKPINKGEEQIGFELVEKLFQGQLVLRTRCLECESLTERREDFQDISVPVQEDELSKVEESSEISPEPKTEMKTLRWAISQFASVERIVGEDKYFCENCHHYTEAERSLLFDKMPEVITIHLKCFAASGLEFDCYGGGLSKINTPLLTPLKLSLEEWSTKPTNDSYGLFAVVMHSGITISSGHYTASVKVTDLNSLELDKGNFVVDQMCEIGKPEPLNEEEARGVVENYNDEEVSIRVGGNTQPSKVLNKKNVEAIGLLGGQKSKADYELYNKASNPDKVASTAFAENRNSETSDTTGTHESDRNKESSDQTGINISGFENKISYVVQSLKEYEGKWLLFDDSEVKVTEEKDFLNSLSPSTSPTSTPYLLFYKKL
Summary of the method: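 Kinetic fluorescence assay: 1nM USP1/UAF1, 15 min compound preincubation, then 150nM Ub-Rho; 480/540 nm.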

[4] = target: Luciferin 4-monooxygenase (Photinus pyralis) (UniProt P08659); test: Biochemical firefly luciferase enzyme assay for NPC (AID 624030);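 note: purified P. pyralis luciferase at 10 nM with luciferin and ATP substrate; 0% = DMSO and -100% = full luciferase inhibition by PTC124 control; nearly all actives have a fitted effect of over 70% in size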; details: purified P. pyralis luciferase, luminescence, 5 min; series mostly up to 24.9 µM
Luciferin 4-monooxygenase (Photinus pyralis), sequence (P08659 whole entry, looked up): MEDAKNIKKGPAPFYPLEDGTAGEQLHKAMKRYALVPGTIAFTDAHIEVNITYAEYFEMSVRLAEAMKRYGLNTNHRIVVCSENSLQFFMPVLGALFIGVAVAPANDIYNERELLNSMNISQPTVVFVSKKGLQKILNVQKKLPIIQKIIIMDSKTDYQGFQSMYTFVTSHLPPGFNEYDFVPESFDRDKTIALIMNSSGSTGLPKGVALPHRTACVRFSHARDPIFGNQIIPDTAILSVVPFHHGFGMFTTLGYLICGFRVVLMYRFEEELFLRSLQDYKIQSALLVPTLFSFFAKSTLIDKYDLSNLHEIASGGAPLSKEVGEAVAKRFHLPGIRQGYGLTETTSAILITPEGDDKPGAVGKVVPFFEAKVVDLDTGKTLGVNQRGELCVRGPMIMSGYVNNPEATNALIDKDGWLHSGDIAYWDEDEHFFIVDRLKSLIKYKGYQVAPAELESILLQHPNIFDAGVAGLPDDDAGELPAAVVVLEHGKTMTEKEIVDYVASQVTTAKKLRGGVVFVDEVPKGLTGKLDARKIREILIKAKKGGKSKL
Summary of the method: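 Counter-screen for direct inhibition of the luciferase enzyme by approved-drug library compounds, run at 10 nM enzyme in 50 mM Tris acetate (final). Luminescence was read within 5 min of enzyme-buffer addition and normalized to PTC124 versus DMSO (0%).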

[5] = qHTS profiling for inhibitors of Plasmodium falciparum proliferation (AID 504749); note: potency is the fitted concentration of half-maximal effect;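 for activity, negative = inhibition: 0% = DMSO vehicle and full inhibition = artemisinin control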; for all read-outs here: nearly all actives have a fitted effect of over 60% in size; details: P. falciparum in erythrocytes, SYBR Green DNA, 72 h; for activity, negative = inhibition: at 28.7 µM (top of the series)
Summary of the method: (§1)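 Parasite proliferation within erythrocytes, 72 h exposure. Endpoint: SYBR Green I fluorescence after overnight lysis at room temperature. Controls: 0.29 uM artemisinin, DMSO.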

3D7 = test: as above; details: P. falciparum in erythrocytes, SYBR Green DNA, 72 h; series mostly up to 12.8 µM
Summary of the method: as §1

AS120 = test: as above; details: P. falciparum in erythrocytes, SYBR Green DNA, 72 h; series mostly up to 12.8 µM
Summary of the method: as §1

C2A = test: as above; details: P. falciparum in erythrocytes, SYBR Green DNA, 72 h; series mostly up to 12.8 µM
Summary of the method: as §1

CP185 = test: as above; details: P. falciparum in erythrocytes, SYBR Green DNA, 72 h; series mostly up to 12.8 µM
Summary of the method: as §1

CP191 = test: as above; details: P. falciparum in erythrocytes, SYBR Green DNA, 72 h; series mostly up to 12.8 µM
Summary of the method: as §1

CP192 = test: as above; details: P. falciparum in erythrocytes, SYBR Green DNA, 72 h; series mostly up to 12.8 µM
Summary of the method: as §1

CP217 = test: as above; details: P. falciparum in erythrocytes, SYBR Green DNA, 72 h; series mostly up to 12.8 µM
Summary of the method: as §1

CP238 = test: as above; details: P. falciparum in erythrocytes, SYBR Green DNA, 72 h; series mostly up to 12.8 µM
Summary of the method: as §1

CP247 = test: as above; details: P. falciparum in erythrocytes, SYBR Green DNA, 72 h; series mostly up to 12.8 µM
Summary of the method: as §1

CP250 = test: as above; details: P. falciparum in erythrocytes, SYBR Green DNA, 72 h; series mostly up to 12.8 µM
Summary of the method: as §1

CP262 = test: as above; details: P. falciparum in erythrocytes, SYBR Green DNA, 72 h; series mostly up to 12.8 µM
Summary of the method: as §1

ECU = test: as above; details: P. falciparum in erythrocytes, SYBR Green DNA, 72 h; series mostly up to 12.8 µM
Summary of the method: as §1

FAB9 = test: as above; details: P. falciparum in erythrocytes, SYBR Green DNA, 72 h; series mostly up to 12.8 µM
Summary of the method: as §1

HB3 = test: as above; details: P. falciparum in erythrocytes, SYBR Green DNA, 72 h; series mostly up to 12.8 µM
Summary of the method: as §1

SC27B = test: as above; details: P. falciparum in erythrocytes, SYBR Green DNA, 72 h; series mostly up to 12.8 µM
Summary of the method: as §1

[6] = measured here: cell count channel max response
[7] = measured here: lipid channel max response

CC1(C)OC2CO[C@]3(COS(N)(=O)=O)OC(C)(C)OC3C2O1 (some centres undefined)
inactive: activity change, negative = inhibition [1] -0.118% | outcome [2] | Potency [3] | Potency [4] | activity, negative = inhibition ([5]; parasite line A) 6.34% | activity, negative = inhibition ([5]; parasite line B) 12.5% | Potency (3D7) | Potency (AS120) | Potency (C2A) | Potency (CP185) | Potency (CP191) | Potency (CP192) | Potency (CP217) | Potency (CP238) | Potency (CP247) | Potency (CP250) | Potency (CP262) | Potency (ECU) | Potency (FAB9) | Potency (HB3) | Potency (SC27B)
7.1%: max response [1, 6]
8.91%: max response [1, 7]

COc1ccc(CC(N)C(=O)NC2C(CO)OC(n3cnc4c(N(C)C)ncnc43)C2O)cc1 (centres undefined)
1.24%: max response [1, 7]
inactive: activity change, negative = inhibition [1] -15.4% | outcome [2] | Potency [3] | Potency [4]
active: Potency ([5]; parasite line A) 794 nM | Potency ([5]; parasite line B) 1000 nM | Potency (3D7) 1000 nM | Potency (AS120) 891 nM | Potency (C2A) 891 nM | Potency (CP185) 631 nM | Potency (CP191) 891 nM | Potency (CP192) 1070 nM | Potency (CP217) 794 nM | Potency (CP238) 794 nM | Potency (CP247) 891 nM | Potency (CP250) 1260 nM | Potency (CP262) 675 nM | Potency (ECU) 891 nM | Potency (FAB9) 1780 nM | Potency (HB3) 1000 nM | Potency (SC27B) 1000 nM
18.9%: max response [1, 6]

Cc1cc(O)c(C=O)c2c1C(=O)Oc1c(C)c(O)c3c(c1O2)C(O)OC3=O (centres undefined)
inactive: activity change, negative = inhibition [1] 13.7%
7.17%: max response [1, 6]
active: Potency [3] 39800 nM
21%: max response [1, 7]

Cc1cc(O)c(C=O)c2c1C(=O)Oc1c(COC(=O)/C=C/C(=O)O)c(O)c(C(=O)O)c(C)c1O2
inactive: activity change, negative = inhibition [1] 4.28%
6.76%: max response [1, 6]
3.61%: max response [1, 7]

COC1C=CO[C@@]2(C)Oc3c(C)c(O)c4c(O)c(c5c(nc6cc(C)ccn65)c4c3C2=O)NC(=O)/C(C)=C\C=CC(C)C(O)[C@@H](C)C(O)C(C)[C@@H](OC(C)=O)C1C (some centres undefined)
inactive: activity change, negative = inhibition [1] -13.7% | outcome [2] | Potency [4]
active: Potency ([5]; parasite line A) 14100 nM | Potency ([5]; parasite line B) 10000 nM | Potency (3D7) 12600 nM | Potency (AS120) 2510 nM | Potency (C2A) 10000 nM | Potency (CP185) 10000 nM | Potency (CP191) 11200 nM | Potency (CP192) 10700 nM | Potency (CP217) 10000 nM | Potency (CP238) 10000 nM | Potency (CP247) 8910 nM | Potency (ECU) 12600 nM | Potency (HB3) 11200 nM | Potency (SC27B) 12600 nM
-14.4%: max response [1, 7]
-0.865%: max response [1, 6]

CC(C)=CCC[C@](C)(O)C1CC=C(C)CC1 (some centres undefined)
4.12%: max response [1, 7]
inactive: activity change, negative = inhibition [1] 6.04% | outcome [2] | Potency [4] | activity, negative = inhibition ([5]; parasite line A) -5.22% | activity, negative = inhibition ([5]; parasite line B) 7.19% | Potency (3D7) | Potency (AS120) | Potency (C2A) | Potency (CP185) | Potency (CP191) | Potency (CP192) | Potency (CP217) | Potency (CP238) | Potency (CP247) | Potency (CP250) | Potency (CP262) | Potency (ECU) | Potency (FAB9) | Potency (HB3) | Potency (SC27B)
-2.85%: max response [1, 6]
